Experimental data: the supplement of paper PMC6607015
Where a name gives a salt, the structure may show the parent alone.

How the values were obtained:
Conditions in all cases: compound concentration in added solution (µM; 5 µl added to 20 µl cells): 10; 18 h
A431 [1] = experiment: LBPA endosome anti-LBPA integrated intensity (sum per cell), Z-score; higher = more LBPA staining
Outline: (§1)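 HeLa MZ or A431 cells (3,500/well in 20 µl) were seeded onto 5 µl of 10 µM compound solution in duplicate 384-well imaging plates, incubated 18 h, then fixed in 4% PFA. Cells were stained with 6C4 anti-LBPA antibody, filipin, propidium iodide and CellTracker green, and four 20× images were taken per well. MetaXpress segmentation gave per-cell integrated LBPA or filipin intensity, either whole-cell or within LBPA endosomes. Values are Z-scores normalised in AcuityXpress.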

HeLa MZ [2] = experiment: as above
Outline: as §1

A431 [3] = experiment: whole-cell filipin (free cholesterol) integrated intensity, Z-score; higher = more cholesterol staining
Outline: as §1

HeLa MZ [4] = experiment: as above
Outline: as §1

A431 [5] = experiment: filipin (cholesterol) integrated intensity within LBPA endosomes, Z-score; higher = more cholesterol in LBPA endosomes
Outline: as §1

HeLa MZ [6] = experiment: as above
Outline: as §1

Compound | LBPA endosome anti-LBPA integrated intensity (z-score) (A431 [1]) | LBPA endosome anti-LBPA integrated intensity (z-score) (HeLa MZ [2]) | whole-cell filipin (z-score) (A431 [3]) | whole-cell filipin (z-score) (HeLa MZ [4]) | filipin (z-score) (A431 [5]) | filipin (z-score) (HeLa MZ [6])
O=C([O-])c1ccccc1-c1c2cc(Br)c(=O)cc-2oc2[c]([Hg+])c([O-])c(Br)cc12.[Na+].[Na+].[OH-] [Merbromin] | -0.53 | -1.95 | -0.246 | -0.654 | -0.525 | -0.65
Fc1ccc(C(OCCN2CCN(CCCc3ccccc3)CC2)c2ccc(F)cc2)cc1 | 3.21 |  | 1.65 |  | 2.65 | 
CC(C)(C)NCC(O)c1cc(Cl)c(N)c(Cl)c1 (centres undefined) [Clenbuterol hydrochloride] | 0.0925 | 0.441 | -0.358 | -0.387 | -0.383 | -0.295
C[C@H](N)[C@H](O)c1ccc(O)c(O)c1 [Levonordefrin] | -0.29 | -0.019 | 0.247 | 0.753 | -0.427 | -0.337
CN[C@@H]1[C@@H](O)[C@@H](O[C@@H]2[C@@H](O)[C@H](O[C@H]3O[C@H](CN)CC[C@H]3N)[C@@H](N)C[C@H]2N)OC[C@]1(C)O.CN[C@@H]1[C@@H](O)[C@@H](O[C@@H]2[C@@H](O)[C@H](O[C@H]3O[C@H]([C@@H](C)N)CC[C@H]3N)[C@@H](N)C[C@H]2N)OC[C@]1(C)O.CN[C@@H]1[C@@H](O)[C@@H](O[C@@H]2[C@@H](O)[C@H](O[C@H]3O[C@H]([C@@H](C)NC)CC[C@H]3N)[C@@H](N)C[C@H]2N)OC[C@]1(C)O [Gentamicine sulfate] | -0.58 | -1.17 | -1.14 | -0.98 | -0.535 | -0.682
CC(O)(CS(=O)(=O)c1ccc(F)cc1)C(=O)Nc1ccc(C#N)c(C(F)(F)F)c1 (centres undefined) [Bicalutamide] | -0.376 | -0.104 | -0.0253 | 0.26 | -0.405 | -0.188
CC(Cc1ccccc1)NCCC(c1ccccc1)c1ccccc1 (centres undefined) [Prenylamine lactate] |  | 1.19 |  | 1.27 |  | 2.44
C=C1C[C@@H]2[C@H](CC[C@]3(C)C(=O)CC[C@@H]23)[C@@]2(C)C=CC(=O)C=C12 [Exemestane] | -0.59 | 0.401 | -0.0622 | -0.2 | -0.537 | -0.552
C[C@]12COC(=O)C[C@@H]1CC[C@@H]1[C@@H]2CC[C@@]2(C)[C@H]1CC[C@]2(C)O [Oxandrolone] | -0.386 | -0.00131 | -0.15 | -0.159 | -0.429 | -0.517
O=C1CC[C@@]2(O)[C@H]3Cc4ccc(O)c5c4[C@@]2(CCN3CC2CC2)[C@H]1O5 [Naltrexone hydrochloride dihydrate] | -0.577 | -0.427 | -0.831 | -1 | -0.48 | -0.466
